Screening results as filed in PubChem.
Most compounds without a hit are left out; they make up all but 7.5% or so of the library.
ELG1 genotox: induces genotoxicity in HEK293T cells with luciferase-tagged ELG1; HEK293T ELG1-luciferase reporter, luminescence, 16 h; AID 504466; Potency, µM (highest dose often 46 µM), for the others: at the top dose activity change, positive = activation, most hits filed as activators; 1.3% of 330,000 active; also: % of control where 0% means no effect; nearly all actives have a fitted effect of over 60% in size
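DMSO vehicle served as control against compound-treated ELG1-luciferase HEK293T cells; exposure lasted 16 hr at 37 °C and 5% CO2, followed by ONE-Glo luminescence detection after 30 min.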
Rab9 prom act: activates the Rab9 promoter; 2.8% of 320,000 active; Potency, µM (doses to about 9.22 µM), inactives show at the top dose activation, negative = inhibition, most hits filed as activators; Huh7 Rab9 promoter-luciferase reporter, luminescence, 24 h; AID 485297; also: % of control where 0% means no effect; nearly all actives have a fitted effect of over 60% in size
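Huh7 cells stably carrying Rab9 promoter–luciferase reporter, plated 1500 cells/well, compound added after 2 h and incubated 24 h at 37 °C; luciferase luminescence then read after 10 min with detection reagent.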
NPC1 prom act: activates the NPC1 promoter. 2.4% of 320,000 active. Huh7 NPC1 promoter luciferase reporter, 24 h. AID 485313. Potency, µM (doses to about 9.22 µM), inactives show top-dose activation, hits mostly activators; also: % of control where 0% means no effect; nearly all actives have a fitted effect of over 60% in size
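NPC1 promoter–luciferase Huh7 cells; 24 h compound; luminescence.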
Luc counter: blocks Kinase-Glo luciferase, a counter-screen artifact; Q27757; Kinase-Glo luciferase, ATP luminescence, 8 min; Potency, µM (titrated, usually from 38.3 µM), for the others: top-dose activity change, negative = inhibition, hits mostly inhibitors; 0.28% of 200,000 active; also: % is scaled to controls: 0 for no effect and ±100 for the full control effect; nearly all actives have a fitted effect of over 60% in size
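Substrate mix (final 50 mM imidazole pH 7.2, 50 mM KCl, 7 mM MgCl2, 10 uM ATP, 0.01% Tween 20, 0.05% BSA) plus pin-tool compound, then Kinase-Glo detection mix; 8 min ambient, luminescence read.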
SMN2 splice enh: increases expression of the SMN2 splice variant; HEK293 SMN2-luciferase splicing reporter, luminescence, 30-36 h; Potency, µM (top dose mostly 46.1 µM), inactives show top-dose activity change, positive = activation, most hits filed as activators; 2.8% of 210,000 active; also: % of control where 0% means no effect; nearly all actives have a fitted effect of over 55% in size
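HEK293 cells carry an SMN2 minigene-luciferase reporter in which exon 7 inclusion puts luciferase in frame. Cells were seeded at 2000 cells/well, attached for 10-12 hours, then exposed to compounds for 30-36 hours at 37C before ONE-Glo luminescence.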
FLuc modulator: inhibits or activates purified firefly luciferase, miR-21 counter-screen | purified FLuc, Km substrates, luminescence inhibition | Potency, µM (highest dose often 57.5 µM), for inactives: top-dose activity change, negative = inhibition, hits mostly inhibitors | 6.9% of 360,000 active | P08659;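 also: plate controls were vehicle for no effect and reference inhibitor for full effect; nearly all actives have a fitted effect of over 55% in size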
Target sequence (P08659 whole entry, looked up): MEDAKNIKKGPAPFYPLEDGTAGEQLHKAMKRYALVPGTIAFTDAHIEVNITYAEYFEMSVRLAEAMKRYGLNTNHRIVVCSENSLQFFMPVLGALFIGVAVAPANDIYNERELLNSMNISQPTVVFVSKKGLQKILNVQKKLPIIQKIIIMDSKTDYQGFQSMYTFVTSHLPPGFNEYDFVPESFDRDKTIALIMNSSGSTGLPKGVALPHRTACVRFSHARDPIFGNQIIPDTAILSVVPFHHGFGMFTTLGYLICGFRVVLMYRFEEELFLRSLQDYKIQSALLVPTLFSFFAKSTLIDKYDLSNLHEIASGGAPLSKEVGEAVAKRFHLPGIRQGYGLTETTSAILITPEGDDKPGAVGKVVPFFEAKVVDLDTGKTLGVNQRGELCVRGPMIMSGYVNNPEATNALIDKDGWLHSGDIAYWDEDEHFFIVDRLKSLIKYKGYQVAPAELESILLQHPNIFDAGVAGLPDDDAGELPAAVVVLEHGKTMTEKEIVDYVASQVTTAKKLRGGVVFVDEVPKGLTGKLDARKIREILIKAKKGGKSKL
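Biochemical qHTS of compounds, final roughly 60 µM downward over six points, against 10 nM purified firefly luciferase using Km concentrations of substrates (10 uM D-luciferin, 10 uM ATP) in Tris acetate pH 7.5 buffer; luminescence output.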
Active calls of the source: *; u = inconclusive; x = no result shown; [ ] = another dose, or the depositor's remark. Calls follow the shape of the dose curve; as a rule, active = well fitted curve in the direction sought with a large enough effect; inconclusive = small, poorly fitted or top-dose-only effect, or another doubt; inactive = no such curve, though single readings can be large; an effect the other way counts as inactive or inconclusive. Potency is read from the fitted curve at half-maximal effect.

SMILES	ELG1 genotox	Rab9 prom act	NPC1 prom act	Luc counter	SMN2 splice enh	FLuc modulator
Cc1ccc2oc(C(=O)N3CCCCCC3)c(C)c2c1	18µM*	x	2.2µM*	x	x	15µM*
Cc1ccc(NC(=O)c2ccc(Cl)c(N3C(=O)C=CC3=O)c2)cc1	7%	-6%	-12%	-1%	-5%	9.5µM*
O=C(CN1C(=O)CCC1=O)Nc1nc(-c2ccc3ccccc3c2)cs1	14%	u	26%	1%	27%	17µM*
O=C1N[C@H](Cc2ccccc2)C(=O)N1Cc1cccc2ccccc12	x	x	x	-1%	-2%	x
COCc1cc(=O)n2[nH]c(-c3cccc(Br)c3)cc2n1	11µM*	22%	29%	-1%	u	u
Nc1c(-c2ccccc2)cnc2ncnn12	2%	-7%	0%	-4%	-2%	1%
CC(=O)c1cccc(NC(=O)N2CCC(c3ccc(C)cc3)C2)c1 (stereo unspecified)	3%	15%	u	x	x	17µM*
CCOC(=O)c1ccc(NC(=O)CC2C(=O)N(c3cccc(OC)c3)C(=O)N2CCOC)cc1 (stereo unspecified)	1%	-1%	-2%	-1%	4µM*	-1%
CC(=O)Nc1ccc(NC(=O)c2ccc3c(c2)CCN3S(=O)(=O)c2ccc(C)cc2)cc1	x	x	x	x	6%	0%
Nc1c(-c2cccc(Cl)c2)cnc2c(-c3ccccc3)cnn12	u	u	1.3µM*	x	x	4.3µM*
CCC(CC)C(=O)Nc1cc(-c2nc3cccnc3s2)ccc1C	x	x	x	x	x	12µM*
O=C(/C=C/Sc1ccccc1)c1ccc(Cl)cc1	u	2%	4%	-9%	8%	1.1µM*
CC(C)c1ccc(-c2nnn(CCC(=O)O)n2)cc1	-4%	-25%	-18%	-1%	-27%	9.5µM*
Cc1ccc(NC(=O)COC(=O)C2CC2(Cl)Cl)cc1C (stereo unspecified)	3%	-1%	1%	3%	-8%	8.5µM*
COc1ccc(/C=N/N=C(\N)c2nonc2N)cc1OC	0%	u	u	-8%	109%	u
COCC(=O)Nc1nc2ccc(S(C)(=O)=O)cc2s1	16%	18%	17%	-4%	-2%	u
O=C(/C=C/c1cccc([N+](=O)[O-])c1)Nc1cc(C(=O)O)cc(C(=O)O)c1	-9%	2%	-9%	6%	-45%	-18%
Cc1nc2cc(-c3ccc(Cl)cc3)nn2c(C)c1CCC(=O)N1CCN(c2ccccc2)CC1	x	x	x	x	3%	-13%
Cc1ccn2c(=O)cc(COc3ccc(NC(=O)C(C)(C)C)cc3)nc2c1	x	x	x	x	x	-1%
CCc1ccc(CN(C)C(=O)c2cc(COc3ccc(OC)cc3Cl)on2)nc1	u	u	3.2µM*	x	x	15µM*
Cc1cc(C)c2nc(NC(=O)c3ccc(OCC4CCCO4)cc3)sc2c1 (stereo unspecified)	-3%	-25%	-18%	1%	-59%	11µM*
Cc1cccc(C(C)C)c1NC(=O)C1CCCN1S(=O)(=O)c1cccc2nsnc12 (stereo unspecified)	x	x	x	x	-32%	-4%
COc1cccc(CN2CCNC(=O)C2CC(=O)NCCCN2CCCC2=O)c1 (stereo unspecified)	0%	-6%	3%	x	x	2%
Cc1cc(NC(=O)c2cccc(COc3ccc(Br)cc3)c2)no1	0.65µM*	0.45µM*	0.35µM*	6%	0.35µM*	9.5µM*
O=C(/C=C/Nc1ccccc1)c1ccc(Cl)cc1Cl	0.92µM*	0.5µM*	0.35µM*	x	x	0.38µM*
SMILES	ELG1 genotox	Rab9 prom act	NPC1 prom act	Luc counter	SMN2 splice enh	FLuc modulator
COc1ccccc1NC(=O)c1ccccc1NC(=O)c1cccs1	2%	0%	-3%	x	x	19µM*
Cc1ccc(N2C(=O)C(CC(=O)Nc3ccc(F)cc3)N(CCC3=CCCCC3)C2=O)cc1 (stereo unspecified)	x	x	x	x	12%	-8%
COc1ccccc1/C=C/C(=O)Nc1ccc(N2CCOCC2)cc1	5%	0%	-37%	-1%	-3%	-6%
Cc1nn(C(C)C(=O)NCc2ccccc2Cl)c(=O)c2c1sc1ccccc12 (stereo unspecified)	-5%	-5%	2%	-3%	-2%	-3%
COc1ccc(-c2cn3cc(C)ccc3n2)cc1OC	1µM*	0.63µM*	1µM*	u	4µM*	0.85µM*
COc1ccc(OC)c(CCNC(=O)c2cc3c(s2)-c2c(C)cccc2OC3)c1	x	x	x	x	5%	1%
COc1ccc(NC(=O)c2ccc(-c3csc(C)n3)cc2)cc1	u	2.8µM*	u	x	x	2.4µM*
COc1cc(OC)c(C(=O)Nc2cccc3ccccc23)cc1OC	0%	1%	10%	x	x	19µM*
Cc1ccccc1CNC(=O)C(=O)NCC(c1ccco1)S(=O)(=O)c1ccc(F)cc1 (stereo unspecified)	x	x	x	x	x	-6%
COc1ccccc1/C=N/NC(=O)c1sc(C)nc1C	-1%	-5%	-9%	-2%	-3%	u
CCOc1ccc(C2C(=O)N(C3CCCCCC3)CC(=O)N2CCc2ccc(OC)c(OC)c2)cc1OC (stereo unspecified)	x	x	x	x	x	4%
COc1ccccc1CNC(=O)c1cccn1-c1nnc(N2CCCCC2)s1	x	x	x	x	x	-18%
Cc1cccc(Nc2nc(-c3ccccc3)c(C(=O)Nc3cccnc3)s2)c1	-6%	20%	8%	5%	-92%	17µM*
COc1cccc(CNC(C)(C)CO)c1OCc1ccc(Cl)cc1	-8%	-5%	-2%	-2%	-17%	6%
COc1cccc(-c2noc(-c3cc(C(C)C)[nH]n3)n2)c1OC	x	x	x	x	x	17µM*
Cc1cc(C(=O)N/N=C/c2cccc([N+](=O)[O-])c2O)n[nH]1	-3%	-6%	2%	2%	-13%	15µM*
Cc1ccc(/C=C/c2nnc(-c3ccccc3)o2)cc1	u	1.1µM*	0.89µM*	-14%	u	5.4µM*
Oc1ccc(/C=N/Nc2ncc(Cl)cc2Cl)cc1	u	13%	15%	x	x	u
CC(CNC(=O)c1cc(COc2ccc3ncccc3c2)on1)c1ccccc1 (stereo unspecified)	-19%	-17%	-12%	x	x	-17%
CC(C)(C)c1ccc(/C=C/C(=O)Nc2ccc(S(N)(=O)=O)cc2)cc1	x	x	x	x	-71%	u
Cc1ccc(C(=O)/C=C2/NC(=O)CS2)cc1	17%	u	25%	-3%	20µM*	6.7µM*
CC1(C)CC(=O)c2sc(NC(=O)C3COc4ccccc4O3)nc2C1 (stereo unspecified)	21µM*	u	25%	4%	13µM*	u
Cc1ccc(C(=O)O/N=C(\N)c2nonc2N)cc1	u	11%	3%	11µM*	18%	0.48µM*
Cc1ccc(-c2nc3cccnc3s2)cc1NC(=O)Cc1ccccc1	x	x	x	x	x	1.1µM*
